From the supplement of paper PMC8253809
Where “and” joins values, the source holds several entries; their conditions need not be identical. Equal entries are not always repeated.

Columns and labels:
Assay in all cases: growth inhibition (% activity, log2 RLU normalised to DMSO / staurosporine); higher = more growth inhibition
Settings in all cases: 33 µM
[1] = tested on: DIPGX29 (H3.3 K27M diffuse intrinsic pontine glioma line)
Method in brief: (§1)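 In triplicate, pHGG cell lines and H9-derived neural stem cells were treated for 7 days at 37 °C, 5% CO2 with approved drugs at a single final concentration of about 33 μM, added by pin tool. CellTiter-Glo luminescence, after log2 transformation, was normalised on each plate to % activity between solvent and positive control wells. Growth inhibition is reported as the median across replicates.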

[2] = tested on: DIPGX37 (H3.3 K27M diffuse intrinsic pontine glioma line)
Method in brief: as §1

[3] = tested on: DIPGX7 (H3.3 K27M diffuse intrinsic pontine glioma line)
Method in brief: as §1

[4] = tested on: DIPGX9 (diffuse intrinsic pontine glioma line)
Method in brief: as §1

[5] = tested on: HGGX39 (paediatric high-grade glioma line)
Method in brief: as §1

[6] = tested on: HGGX6 (H3.3 G34R paediatric high-grade glioma line)
Method in brief: as §1

[7] = tested on: HNSC
Method in brief: as §1

[8] = tested on: SUDIPGIV (diffuse intrinsic pontine glioma line)
Method in brief: as §1

[9] = tested on: SUDIPGVI (diffuse intrinsic pontine glioma line)
Method in brief: as §1

[10] = tested on: SUDIPGXIII (diffuse intrinsic pontine glioma line)
Method in brief: as §1

Row | SMILES | growth inhibition [1] | growth inhibition [2] | growth inhibition [3] | growth inhibition [4] | growth inhibition [5] | growth inhibition [6] | growth inhibition [7] | growth inhibition [8] | growth inhibition [9] | growth inhibition [10]
1 | O=c1c(-c2ccc(O)cc2)coc2cc(O)cc(O)c12 | 0.891% | 2.29% | 2.16% | 4.34% | 4.09% | 2.54% | 3.99% | -1.2% | 0.172% | -2.36%
2 | C[C@@H](O[C@H]1OCCN(Cc2n[nH]c(=O)[nH]2)[C@H]1c1ccc(F)cc1)c1cc(C(F)(F)F)cc(C(F)(F)F)c1 | 8.42% | 0.0612% | 5.7% | 4.43% | 12.5% | 7.33% | 8.95% | 13.5% | 5.21% | 10.1%
3 | COc1cc2/c(=N/c3ccc(Br)cc3F)nc[nH]c2cc1OCC1CCN(C)CC1 | 11.5% | 2.67% | 4.34% | 7.45% | 11.1% | 10.7% | 9.55% | -1.09% | -4.91% | 0.39%
4 | O=C(O)c1ccc(NC(=O)[C@H](Cc2ccc(O)cc2)NC(=O)c2ccccc2)cc1 | -3.5% | -1.5% | -2.53% | -1.13% | -2.55% | -0.845% | -2.41% | -2.35% | 0.761% | -0.558%
5 | COc1cc(NC(C)CCCN)c2ncccc2c1 (stereo not given) | 19.8% | 14% | 29.6% | 24.2% | 13% | 25.5% | 66.1% | 25.4% | 28.3% | 11.9%
6 | CC1=C(C(=O)O)N2C(=O)[C@@H](NC(=O)[C@H](N)c3ccccc3)[C@H]2SC1 | -0.253% | 0.936% | 6.97% | -1.35% | 3.87% | 0.198% | -2.54% | -1.66% | -13.3% | 2.38%
7 | CC(C(=O)O)c1ccc(-c2ccccc2)c(F)c1 (stereo not given) | 0.779% | 3.25% | 1.53% | 1.06% | 2.57% | 1.43% | 0.919% | -4.24% | 2.75% | -0.916%
8 | CC1CNc2c(cccc2S(=O)(=O)N[C@@H](CCCNC(=N)N)C(=O)N2CC[C@@H](C)C[C@@H]2C(=O)O)C1 (stereo not given in full) | 0.0741% | 1.59% | -1.49% | 0.277% | -0.0474% | -1.28% | 12.3% | 1.8% | 0.243% | -1.66%
9 | Cc1cccc(Nc2ccncc2S(=O)(=O)NC(=O)NC(C)C)c1 | -1.52% | 1.45% | -0.371% | -0.205% | 1.47% | -0.821% | -0.596% | -1.46% | 1.11% | 1.52%
10 | COc1ccccc1OCC(O)CN1CCN(CC(=O)Nc2c(C)cccc2C)CC1 (stereo not given) | -3.85% and 2.95% | -0.299% and 2.63% | -1.1% and 4.84% | -2.23% and 2.88% | -2.5% and 3.07% | -1.8% and 1.36% | -2.11% and 14% | -2.68% and 2.7% | -1.9% and -0.296% | -2.34% and -1.26%
11 | CCCC1O[C@@H]2C[C@H]3[C@@H]4CCC5=CC(=O)C=C[C@]5(C)[C@H]4[C@@H](O)C[C@]3(C)[C@]2(C(=O)CO)O1 (stereo not given in full) | 2.07% | -0.133% | -1.11% | 3.67% | 3.05% | 1.13% | -0.0191% | 40.8% | -5.45% | 18.8%
12 | CCN(CC)CCCC(C)Nc1ccnc2cc(Cl)ccc12 (stereo not given) | 2.54% | 3.91% | 3.48% | 2.75% | 2.84% | 2.74% | 2.95% | 1.72% | 2.6% | 0.0881%
13 | CC(C(=O)O)c1ccc2c(c1)[nH]c1ccc(Cl)cc12 (stereo not given) | -0.444% | -0.934% | 0.549% | -0.825% | -0.747% | 0.65% | -2.15% | -2.81% | -0.161% | -6.63%
14 | CC1(C)[C@H](C(=O)O)N2C(=O)C[C@H]2S1(=O)=O | 2.32% and -0.376% | -0.186% and 1.2% | 3.29% and 0.579% | 2.15% and 2.67% | 4.9% and 2.16% | 1.21% and -0.215% | 11.1% and 0.73% | 1.62% and -0.448% | 2.58% and 1.67% | 0.364% and -0.373%
15 | NS(=O)(=O)c1cc2c(cc1Cl)N=C(CSCc1ccccc1)NS2(=O)=O | -2.8% | -0.538% | -2.64% | -1.82% | -3.59% | -4.3% | 3.58% | -1.69% | -6.04% | -0.239%
16 | CCN(CC)CCOc1ccc(C(=C(Cl)c2ccccc2)c2ccccc2)cc1 | 26.6% | 11.7% | 45.2% | 12.3% | 36.3% | 28% | 63.5% | 32.8% | 1.14% | 0.221%
17 | N=C(N)NS(=O)(=O)c1ccc(N)cc1 | 1.78% | 3.55% | 1.86% | 2.35% | 3.26% | 1.87% | 0.257% | 1.45% | 1.1% | -0.789%
